The test system of test [1] is Plasmodium falciparum Sir2 (PF13_0152, Sir2A). Put plainly: pfSir2 binders on small-molecule microarrays, primary screen, biochemical, small-molecule microarray, 635 nm fluorescence (AID 1098).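 Further: score merges spot fluorescence intensity with its signal-to-noise ratio.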 To be noted: small-molecule microarray binding, fluorescence 635 nm; higher = more signal.
The nature of test [2]: small-molecule microarray binders of probe aDKK1, primary screen, biochemical, biotinylated probe, 635/667 nm fluorescence (AID 1099).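 Further: score merges 667nm spot fluorescence with signal to noise across triplicate slides.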 As to conditions: higher = more signal.
Test [3] is described as follows: small-molecule microarray binders of probe aCHRDL2, primary screen, biochemical, biotinylated probe, 635/667 nm fluorescence (AID 1100). As to conditions: higher = more signal.
Test [4] can be described thus: splicing luciferase reporter signal modulators, primary screen, spliceosome inhibition project, cell-based, HEK293, splice +/- reporter (AID 1101).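 Further: HEK293 cells carrying a splicing-competent luciferase reporter gene; test concentration not given here.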 To be noted: luminescence, 24 h, higher = more signal, called active from +8 up or from −8 down.
Test [5] deals with Fibroblast growth factor 10 (Homo sapiens) (UniProt O15520). Put plainly: FGF10 binders on small-molecule microarrays, primary screen, biochemical, small-molecule microarray, 635 nm fluorescence (AID 1102). As to conditions: FGF10 binding, fluorescence 635 nm, higher = more signal.
Test [6] concerns glycogen synthase kinase-3 (GSK3A per assay name; protocol says GSK3B). The test can be described thus: GSK3 binders on small-molecule microarrays, primary screen, biochemical, small-molecule microarray, 635 nm fluorescence, GSK3A (AID 1103). Further: the record names both GSK3A and GSK3B. As to conditions: small-molecule microarray binding, fluorescence 635 nm; higher = more signal.
The target in test [7] is Epidermal growth factor receptor (Homo sapiens) (UniProt P00533). Put plainly: EGFR binders on small-molecule microarrays, primary screen, biochemical, small-molecule microarray, 635 nm fluorescence (AID 1104).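 Further: score merges 667 nm emission intensity with spot signal to noise over triplicate slides.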 To be noted: EGFR binding, higher = more signal.
In test [8] the target is Follistatin-related protein 3 (Homo sapiens) (UniProt O95633). The test can be described thus: FSTL3 binders on small-molecule microarrays, primary screen, biochemical, small-molecule microarray, 635 nm fluorescence (AID 1105).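 Further: score merges emission near 667 nm and signal to noise per printed spot across three slides.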 As to conditions: FSTL3 binding, higher = more signal.
Test [9] deals with Dickkopf-related protein 1 (Homo sapiens) (UniProt O94907). Put plainly: DKK1 binders on small-molecule microarrays, primary screen, biochemical, small-molecule microarray, 635 nm fluorescence scan (AID 1106).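 Further: score merges emission near 667 nm with signal to noise over three replicate slides.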 As to conditions: DKK1 binding, higher = more signal.
In test [10] the test system is Inhibin beta A chain (activin A). The test can be described thus: INHBA (activin A) binders on microarrays, primary screen, biochemical, small-molecule microarray, 635 nm fluorescence scan (AID 1107).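 Further: mouse activin A protein probed at 4.33 µg/mL on printed slides; score merges bound-protein fluorescence near 667 nm with spot signal-to-noise.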 As to conditions: small-molecule microarray binding, higher = more signal.
Test [11] has as its system Human papillomavirus type 1a protein E7 (residues 44-93). The test can be described thus: HPV1a E7 fragment binders on microarrays, primary screen, biochemical, small-molecule microarray, residues 44-93, 635 nm fluorescence (AID 1108).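 Further: E7 fragment applied at 1 µg/mL in TBST for 1 h at 4 C; score combines spot fluorescence with its signal to noise ratio.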 To be noted: small-molecule microarray binding, fluorescence 635 nm; higher = more signal.
A short description of test [12]: modulators of HCV replicon luciferase signal, primary screen, HCV replication inhibitor project, Huh7 cells, luciferase reporter (AID 1109).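 Further: huh7 hepatoma cells harbouring a luciferase neomycin HCV replicon reporter; luciferase luminescence as measure of HCV replicon replication; test concentration not given here.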 As to conditions: 48 h, higher = more signal. For orientation: A replicon is a self-replicating genome or part of one, used to study replication in cells.
Test [13] addresses Left-right determination factor 2 (Homo sapiens) (UniProt O00292). Put plainly: LEFTY2 binders on small-molecule microarrays, primary screen, biochemical, small-molecule microarray, 635 nm fluorescence scan (AID 1110). As to conditions: LEFTY2 binding, higher = more signal.
Test [14] has as its target Calmodulin-1 (Homo sapiens) (UniProt P0DP23). Put plainly: CALM1 binders on microarrays, EGTA buffer, profiling panel, biochemical, small-molecule microarray, Cy5-labelled CALM1 (AID 1111).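 Further: labelled calmodulin applied in Tris saline Tween buffer holding calcium plus EGTA and DTT.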 As to conditions: Cy5-CALM1 binding fluorescence, higher = more signal.
For test [15] the target is unchanged. Put plainly: calcium-bound CALM1 binders on microarrays, profiling panel, artefact control for SMM control-protein annotation, biochemical, small-molecule microarray, Cy5-labelled CALM1, plus calcium (AID 1112).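 Further: score merges spot fluorescence with signal to noise from triplicate slides.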 As to conditions: Cy5-CALM1 binding fluorescence, higher = more signal.
Test [16] is described as follows: small-molecule microarray binders of probe aWnt5a, primary screen, biochemical, biotinylated probe, 635/667 nm fluorescence (AID 1113).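 Further: score merges 667 nm fluorescence intensity with signal-to-noise per printed feature.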 To be noted: higher = more signal.
Test [17] is described as follows: small-molecule microarray binders of probe aShh, primary screen, biochemical, biotinylated probe, 635/667 nm fluorescence (AID 1114).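 Further: probe is biotin-labelled aShh protein from a stem cell growth factor screen; measures binding of labelled protein to compounds printed on the slide; score merges feature fluorescence at 667 nm with signal-to-noise.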 As to conditions: higher = more signal.
Test [18] can be described thus: small-molecule microarray binders of probe aNog, primary screen, biochemical, biotinylated probe, 635/667 nm fluorescence (AID 1115).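 Further: probe is biotinylated aNog protein used at 0.15 µg/mL for 1 h at 4 C; z-score combines 667 nm fluorescence of each spot with its signal to noise.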 To be noted: higher = more signal.
The target of test [19] is Torsin-1A-interacting protein 1 (Homo sapiens) (UniProt Q5JTV8). Put plainly: LAP1 binders from COS7 cell lysate, primary screen, small-molecule microarray, 635/667 nm fluorescence (AID 1116). As to conditions: COS7-hLAP1 lysate binding, 635 nm fluorescence, higher = more signal.
For test [20], the target named is Alpha-bungarotoxin (Bungarus multicinctus) (UniProt P60615). Put plainly: alpha-bungarotoxin binders on microarray, profiling panel, artefact control for SMM control protein annotation, biochemical, small-molecule microarray, Alexa647 label, 635/667 nm fluorescence (AID 1117). As to conditions: alpha-BTX-A647 binding fluorescence, higher = more signal.

Active and inactive are the calls of the source.

Chain of Fibroblast growth factor 10 (Homo sapiens) (O15520 whole entry, looked up): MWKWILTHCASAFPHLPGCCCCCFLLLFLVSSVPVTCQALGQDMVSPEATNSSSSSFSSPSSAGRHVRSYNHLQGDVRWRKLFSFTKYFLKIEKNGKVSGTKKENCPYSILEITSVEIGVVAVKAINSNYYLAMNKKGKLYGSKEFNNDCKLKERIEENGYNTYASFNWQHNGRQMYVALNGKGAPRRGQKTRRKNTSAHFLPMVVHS
Chain of Torsin-1A-interacting protein 1 (Homo sapiens) (Q5JTV8 whole entry, looked up): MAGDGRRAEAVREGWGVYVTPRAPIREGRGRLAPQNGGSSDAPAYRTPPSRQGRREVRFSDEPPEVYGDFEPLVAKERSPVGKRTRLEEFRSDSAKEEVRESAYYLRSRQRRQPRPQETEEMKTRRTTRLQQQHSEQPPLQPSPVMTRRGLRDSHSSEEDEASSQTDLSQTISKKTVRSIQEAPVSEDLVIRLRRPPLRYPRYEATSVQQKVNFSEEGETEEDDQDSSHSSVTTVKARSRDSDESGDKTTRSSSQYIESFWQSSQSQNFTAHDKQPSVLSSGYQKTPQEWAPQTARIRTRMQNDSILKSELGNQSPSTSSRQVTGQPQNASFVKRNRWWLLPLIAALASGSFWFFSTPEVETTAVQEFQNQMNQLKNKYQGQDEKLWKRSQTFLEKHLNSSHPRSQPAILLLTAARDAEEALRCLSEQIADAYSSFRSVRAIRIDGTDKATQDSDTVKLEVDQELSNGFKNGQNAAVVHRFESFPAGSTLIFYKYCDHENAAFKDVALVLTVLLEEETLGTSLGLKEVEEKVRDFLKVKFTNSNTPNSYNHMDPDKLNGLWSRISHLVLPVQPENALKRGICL
Chain of Alpha-bungarotoxin (Bungarus multicinctus) (P60615 whole entry, looked up): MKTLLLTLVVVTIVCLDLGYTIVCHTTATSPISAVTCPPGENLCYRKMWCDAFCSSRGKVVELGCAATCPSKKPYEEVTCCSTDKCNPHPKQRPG
Chain of Dickkopf-related protein 1 (Homo sapiens) (O94907 whole entry, looked up): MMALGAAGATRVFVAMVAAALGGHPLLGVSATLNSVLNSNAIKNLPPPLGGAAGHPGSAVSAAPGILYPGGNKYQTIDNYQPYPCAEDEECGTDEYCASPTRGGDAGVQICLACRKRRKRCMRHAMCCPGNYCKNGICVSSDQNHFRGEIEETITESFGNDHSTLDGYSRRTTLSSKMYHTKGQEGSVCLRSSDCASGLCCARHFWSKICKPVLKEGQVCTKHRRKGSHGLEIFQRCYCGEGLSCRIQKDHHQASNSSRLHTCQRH
Chain of Follistatin-related protein 3 (Homo sapiens) (O95633 whole entry, looked up): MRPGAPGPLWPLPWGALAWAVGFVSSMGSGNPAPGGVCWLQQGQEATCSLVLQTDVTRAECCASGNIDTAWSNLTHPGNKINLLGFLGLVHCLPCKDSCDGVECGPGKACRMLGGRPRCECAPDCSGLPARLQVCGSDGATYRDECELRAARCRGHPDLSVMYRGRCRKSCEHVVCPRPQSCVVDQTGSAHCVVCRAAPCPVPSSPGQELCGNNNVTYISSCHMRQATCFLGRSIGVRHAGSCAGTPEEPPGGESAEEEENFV
Chain of Left-right determination factor 2 (Homo sapiens) (O00292 whole entry, looked up): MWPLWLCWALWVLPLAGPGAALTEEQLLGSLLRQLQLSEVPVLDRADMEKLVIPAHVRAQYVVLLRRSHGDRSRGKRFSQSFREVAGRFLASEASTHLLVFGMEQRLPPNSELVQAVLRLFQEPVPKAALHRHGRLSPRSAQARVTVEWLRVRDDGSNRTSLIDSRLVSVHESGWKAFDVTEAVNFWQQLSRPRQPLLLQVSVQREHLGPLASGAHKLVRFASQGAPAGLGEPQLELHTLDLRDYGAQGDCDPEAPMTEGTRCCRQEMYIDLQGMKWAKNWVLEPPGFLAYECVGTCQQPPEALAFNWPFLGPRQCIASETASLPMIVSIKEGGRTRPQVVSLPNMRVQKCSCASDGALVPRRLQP
Chain of Epidermal growth factor receptor (Homo sapiens) (P00533 whole entry, looked up): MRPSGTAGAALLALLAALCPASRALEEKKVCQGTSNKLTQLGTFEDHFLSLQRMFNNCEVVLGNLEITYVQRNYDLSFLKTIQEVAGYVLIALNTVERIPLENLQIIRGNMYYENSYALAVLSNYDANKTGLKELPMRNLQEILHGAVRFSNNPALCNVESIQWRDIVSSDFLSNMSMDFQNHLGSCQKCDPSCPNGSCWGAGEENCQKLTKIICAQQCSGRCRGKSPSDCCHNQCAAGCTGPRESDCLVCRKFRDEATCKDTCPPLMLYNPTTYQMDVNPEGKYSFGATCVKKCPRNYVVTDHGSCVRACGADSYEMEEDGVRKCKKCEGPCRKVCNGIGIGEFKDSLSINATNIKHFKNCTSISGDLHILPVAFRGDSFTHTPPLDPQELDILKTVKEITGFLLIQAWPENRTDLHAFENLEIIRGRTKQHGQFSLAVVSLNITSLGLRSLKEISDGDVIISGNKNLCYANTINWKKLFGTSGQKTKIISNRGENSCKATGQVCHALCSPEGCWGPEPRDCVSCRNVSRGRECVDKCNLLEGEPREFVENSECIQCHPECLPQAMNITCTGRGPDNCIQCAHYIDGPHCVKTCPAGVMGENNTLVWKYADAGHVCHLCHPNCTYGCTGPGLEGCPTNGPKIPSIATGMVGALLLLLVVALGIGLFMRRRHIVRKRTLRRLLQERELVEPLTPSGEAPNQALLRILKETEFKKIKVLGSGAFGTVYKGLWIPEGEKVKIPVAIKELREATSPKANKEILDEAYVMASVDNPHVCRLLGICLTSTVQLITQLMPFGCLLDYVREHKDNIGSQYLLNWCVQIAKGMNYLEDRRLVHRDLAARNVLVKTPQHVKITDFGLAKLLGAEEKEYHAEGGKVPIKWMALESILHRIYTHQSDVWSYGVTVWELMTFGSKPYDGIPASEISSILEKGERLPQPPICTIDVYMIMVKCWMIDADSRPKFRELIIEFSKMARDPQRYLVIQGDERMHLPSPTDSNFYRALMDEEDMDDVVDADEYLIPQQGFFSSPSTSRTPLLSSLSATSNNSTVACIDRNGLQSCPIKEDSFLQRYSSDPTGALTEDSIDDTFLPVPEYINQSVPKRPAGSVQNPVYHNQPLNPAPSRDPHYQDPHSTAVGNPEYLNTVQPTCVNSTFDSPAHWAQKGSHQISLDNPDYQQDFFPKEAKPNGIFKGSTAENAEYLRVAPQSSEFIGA

For `COc1ccccc1CN1C(=O)c2ccccc2[C@@H](C(=O)NCc2ccccc2)[C@@H]1c1ccc(CO)cc1`, the composite z-score in test [1] is 1.48; in test [2] it was -0.262; in test [3], 0.617; in test [5], -0.144; in test [6], 0.883; in test [7], -0.154. Also, the composite z-score in test [8] is -0.113; in test [9], -0.258; in [10], -0.134; in test [11], 0.841; in [13] it was 0.0458; in test [14], -0.473. In addition, the composite z-score is -0.181 in [15]; -0.124 in test [16]; -0.374 in test [17]; -0.416 in test [18]; 0.404 in test [19]; 1.78 in [20]. In addition, the z-score in [4] was -0.263 (inactive); in test [12], -1.01.

With `[N-]=[N+]=NCc1ccccc1[C@@H]1OC(c2ccc(OCCCO)cc2)=N[C@]1(CCS(=O)(=O)c1ccccc1)C(=O)N1CCOCC1`, the composite z-score in [1] turned out to be 1.46; in [2], 1.27; in [3] it was 1.31; in [5], 1.04; in test [6] it was 1.12; in test [7] it was 0.117. The composite z-score is 1.07 in test [8]; -0.242 in [9]; 0.933 in test [10]; 1.41 in [11]; -0.141 in [13]; 1.72 in test [14]. The composite z-score in [15] came to 0.443; in test [16] it was 0.0357; in test [17] it was 0.0381; in test [18], 0.113; in [19] it was 2; in test [20], 2.04. Moreover, the z-score in test [4] was -1.56 (inactive); in test [12], -1.82.

As for `CCCCCCCCCCC(O)C1C=CC2C(=O)NC(=O)C2N1Nc1ccc(Cl)cc1Cl` (stereo not given), the composite z-score is -0.856 in test [1]; -0.214 in test [2]; 0.935 in test [3]; -0.127 in test [5]; -0.535 in test [6]; -0.724 in test [7]. The composite z-score in [8] was -0.88; in [9], -1.04; in test [10] it was 1.14; in test [11] it was 0.732; in [13], -1.67; in test [14] it was 1.21. In addition, the composite z-score is 1.21 in [15]; -0.122 in test [16]; -0.138 in test [17]; 1.07 in [18]; 0.345 in test [19]; -0.133 in test [20]. For the same compound, the z-score in [4] is -0.723 (inactive); in [12] it was -1.26.

With `Cc1ccc([C@H]2C(C(=O)O)=CCN2S(=O)(=O)c2ccc(C)cc2)cc1`, the composite z-score was 0.487 in test [1]; 0.215 in test [2]; 0.761 in [3]; 0.214 in [5]; 0.47 in test [6]; -0.327 in test [7]. The composite z-score in test [8] is 0.312; in test [9], -0.345; in test [10], 1.03; in [11], 0.964; in test [13], -0.441; in test [14], 0.659. Also, the composite z-score in [15] was 0.261; in test [16], -0.001; in test [17] it was -0.0709; in test [18], -0.333; in test [19], 1.54; in test [20], 0.705. The z-score was 0.0638 (inactive) in test [4] and -1.02 in test [12].

Turning to `NC(=O)[C@@H]1[C@H]2C(=O)O[C@H](c3ccccc3)[C@H](c3ccccc3)N2[C@H](c2ccc(O)cc2)[C@@]12C(=O)Nc1ccc(C#CC3=CCCCC3)cc12`, the composite z-score in test [1] was 0.735; in test [2] it was -0.0562; in test [3], -0.42; in [5] it was 0.676; in [6], 0.439; in test [7], -0.122. The composite z-score in test [8] was 0.31; in [9], -0.333; in test [10], 0.763; in test [11], 1.42; in [13] it was -0.585; in test [14], 0.573. Also, the composite z-score in [15] stood at 0.199; in [16], 0.065; in test [17] it was 1.78; in test [18], 1.01; in [19], 0.453; in [20] it was 0.334. For the same compound, the z-score in [4] was -2.28 (inactive); in test [12] it was -3.23.

`O=C1NC(=O)C2C1C=CC(C(O)C1CC=CCC1)N2Nc1ccccn1` (stereo not given): the composite z-score in [1] stood at 1.27; in [2], 0.228; in [3], 0.21; in test [5] it was 0.946; in test [6] it was 0.0089; in test [7], 1.25. The composite z-score in test [8] is 0.179; in [9] it was 1.33; in test [10] it was 1.75; in [11], -0.643; in test [13], 0.571; in test [14] it was -0.282. Besides, the composite z-score was -0.589 in test [15]; -0.0643 in test [16]; -0.147 in test [17]; -0.0852 in test [18]; 1.22 in test [19]; -0.29 in test [20]. Moreover, the z-score was 1.17 (inactive) in test [4] and -0.268 in [12].

For the compound `COc1ccc(C(O)C2C=CC3C(=O)N(C)C(=O)C3N2NC(=O)OC(C)(C)C)c2ccccc12` (stereo not given), the composite z-score in test [1] was found to be 1.47; in test [2], 0.578; in [3], 1.01; in test [5] it was 1.16; in test [6] it was 1.27; in test [7], 0.138. Further, the composite z-score in test [8] is 1.32; in test [9] it was -0.557; in [10] it was 0.441; in test [11], 1.5; in test [13] it was -0.107; in test [14], 1.56. Besides, the composite z-score in test [15] is 0.47; in test [16] it was 0.246; in test [17], 0.275; in test [18], 1.8; in test [19] it was 0.163; in [20], 1.17. The z-score in test [4] is 1.41 (inactive); in test [12], -1.45.

Take `COCCOC(=O)N1C(=O)[C@@]2(c3ccccc31)[C@H](C(N)=O)[C@H]1C(=O)O[C@H](c3ccccc3)[C@H](c3ccccc3)N1[C@@H]2c1ccc(O)cc1`: the composite z-score was 0.784 in test [1]; -0.566 in test [2]; 0.481 in test [3]; 0.0392 in [5]; -0.0985 in test [6]; -0.458 in test [7]. Moreover, the composite z-score is 0.292 in test [8]; -0.0601 in test [9]; 0.0565 in [10]; 1.37 in test [11]; 0.113 in [13]; 0.0186 in test [14]. Further, the composite z-score was -0.346 in [15]; -0.199 in test [16]; -0.0769 in test [17]; -0.334 in test [18]; -0.602 in test [19]; -0.364 in test [20]. Also, the results for the z-score in test [4] and in test [12] were -0.726 (inactive) and -0.328, respectively.
